Assay results as given in PubChem BioAssay AID1510 (The Scripps Research Institute Molecular Screening Center, 2009).
Hit rate of the full screen: of about 220,000 compounds, about 570 (0.26%) were called active. The full list was thinned out, with actives kept by preference. Unmarked numbers belong to inactive results. Cut-off read from the data, not from the text of the source: active = inhibition above about 29%; inactive = the rest.

The compounds below were run against Sphingosine 1-phosphate receptor 4 (Homo sapiens) (UniProt O95977) (assay: blockers of human S1P4 receptor – cell-based, primary screen (AID 1510;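 note: 0% = wells stimulated with agonist and 100% = vehicle wells without agonist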)). Details: S1P4-expressing cells, antagonist mode, reporter read-out; at 4.98 µM; stronger effect = higher value.
Sphingosine 1-phosphate receptor 4 (Homo sapiens), sequence (O95977 whole entry, looked up): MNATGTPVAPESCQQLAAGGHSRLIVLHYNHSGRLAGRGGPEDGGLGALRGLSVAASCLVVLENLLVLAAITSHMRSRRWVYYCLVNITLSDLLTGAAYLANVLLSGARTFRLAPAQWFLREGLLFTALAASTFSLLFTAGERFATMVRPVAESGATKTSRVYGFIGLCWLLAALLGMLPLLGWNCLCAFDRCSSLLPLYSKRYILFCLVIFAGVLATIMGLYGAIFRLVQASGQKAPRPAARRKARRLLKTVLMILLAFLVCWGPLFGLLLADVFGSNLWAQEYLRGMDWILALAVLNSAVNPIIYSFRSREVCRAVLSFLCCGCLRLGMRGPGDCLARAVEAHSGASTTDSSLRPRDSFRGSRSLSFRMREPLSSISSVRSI

SMILES | inhibition
CN(C)CC1Oc2ccccc2OC1(O)c1ccccc1 (stereo not given) | 66% (active)
O=C(COC(=O)Cc1ccccc1)Nc1ccc(F)cc1 | -14%
COP(=O)(NS(=O)(=O)c1ccccc1)OC | -0.89%
Cc1ccc(-c2nn(CCC#N)cc2C(=O)O)cc1C | -15.8%
CN1CCN(Cc2ccc(OC(F)(F)F)cc2)CC1 | -5.02%
